Laboratory results: PubChem BioAssay AID431 (Sanford-Burnham Center for Chemical Genomics, 2006)
About 1,100 (1.7%) of roughly 63,000 compounds were called active.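 The calls were made as follows: active = compounds whose percent cytotoxicity in the single-dose primary screen, scaled between solvent and toxic-drug controls, exceeds 50; inactive = the rest.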 For the sample, actives were picked, then their nearest neighbours and some compounds at random. Results with a measured potency or affinity are listed apart.

Assay: viability loss of HPDE-C7K cells – cell-based, fluorescence, HTS, primary screen (AID 431);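 also: 0% = DMSO solvent wells and 100% = doxorubicin-treated wells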
Settings: HPDE-C7K KRASV12 cells, Alamar Blue viability, 48 h; at 10 µM; hits give high values

| SMILES | cytotoxicity |
| --- | --- |
| COc1ccc(-c2csc(NC(C)=O)n2)cc1OC | 10.2% (inactive) |
| Nc1nonc1C(=O)NCCNCc1cc(Br)ccc1OCc1ccccc1F | 17.1% (inactive) |
| Cc1ccc(C(C)C)cc1S(=O)(=O)NCc1cccnc1 | 0.8% (inactive) |
| Cc1noc(C)c1CSc1nc2ccccc2nc1NS(=O)(=O)c1ccc(Cl)cc1 | 64.6% (active) |
| CCSc1nc2sc3c(c2c2nnc(SCC(=O)NCc4ccco4)n12)CCCC3 | 8.1% (inactive) |
| CCN1CCN(Cc2cc(=O)oc3cc(C)cc(C)c23)CC1 | 7.2% (inactive) |
| CSCSC1=C(C#N)C(c2ccc(Cl)cc2)C(C(C)=O)=C(C)N1 (centres undefined) | -8.2% (inactive) |
| COc1ccc2c(c1OC)C(=O)N1c3ccccc3C(=O)N(c3ccccc3)C21 (centres undefined) | 38.7% (inactive) |
| CCOC(=O)c1ccc(Oc2nc(NC)nc(SC)n2)cc1 | -5.1% (inactive) |
| COC(=O)c1ccc(-c2nc3ccc(C)cc3o2)cc1 | 54.8% (active) |
| COC(=O)c1ccc2[nH]c(C)cc(=O)c2c1 | -3.5% (inactive) |
| CC(C)c1nc2sc3c(NCc4ccco4)ncnc3c2c2c1COC(C)(C)C2 | -13.3% (inactive) |
| CN(C)c1ccc(C(=O)Nc2nnc(-c3ccc(Cl)cc3)o2)cc1 | 17.7% (inactive) |
| O=C(Cc1cccs1)Nc1nc2ccccc2s1 | 2.2% (inactive) |
| Cc1oc(-c2cccc(Cl)c2)nc1CN1CCC(C(=O)N2CCN(c3ccccc3F)CC2)CC1 | 62% (active) |
| O=C(CCCSc1nc2ccccc2s1)NCc1ccco1 | 5.8% (inactive) |
| COc1ccc(-c2nnn(CC(=O)c3ccc4c(c3)OCCO4)n2)cc1OC | 0.3% (inactive) |
| CCCCOc1ccc(C(=O)N2CCCCCC2)cc1 | -8.5% (inactive) |
| CCN(CC(=O)N1CCOCC1)S(=O)(=O)c1ccc(C)cc1 | -7.2% (inactive) |
| O=C(CN1C(=O)c2ccccc2S1(=O)=O)NC1CCCCCC1 | 1.2% (inactive) |
| Cc1cc(Nc2ccccc2)n(-c2nc3ccccc3[nH]2)n1 | 1.5% (inactive) |
| Cc1cccc(N(C)S(=O)(=O)c2cccc3nsnc23)c1 | 14.4% (inactive) |
| CC(=O)c1c(C)[nH]c(C(=O)N2CCc3ccccc32)c1C | 10.3% (inactive) |
| COc1ccc(-n2nc(C(=O)NCC(=O)NCC3CCCO3)c3ccccc3c2=O)c(OC)c1 (centres undefined) | 0.7% (inactive) |

| SMILES | cytotoxicity |
| --- | --- |
| O=C(Cc1cn2ccsc2n1)Nc1nc2c(s1)CN(Cc1ccccc1)CC2 | -6.3% (inactive) |
| CCCCNC(=O)c1c(N)n(/N=C/c2ccccn2)c2nc3ccccc3nc12 | 38.1% (inactive) |
| O=C(CSc1nn(-c2ccccc2)c(=S)s1)Nn1cnnc1 | -11.8% (inactive) |
| Cc1nc2c3c(-c4ccccc4)c(-c4ccccc4)oc3ncn2n1 | 1% (inactive) |
| CC1CN(C(=O)c2cc3cc(Cl)cc(Cl)c3oc2=O)CC(C)O1 (centres undefined) | -12.2% (inactive) |
| CCOc1ccc(NS(=O)(=O)c2ccc(NS(C)(=O)=O)cc2)cc1 | -17% (inactive) |
| O=CN1Cc2[nH]c3ccccc3c2N(c2ccc(Cl)cc2)C1=O | -0.4% (inactive) |
| Cc1c(C(=O)OC2CCC(C)CC2)[nH]c2c1C(=O)CCC2 (centres undefined) | 0.1% (inactive) |
| Cn1nc(-c2ccc(N3CCCCC3)c(NC(=O)c3ccco3)c2)c2ccccc2c1=O | 57.8% (active) |
| C=CCn1c(=O)c(C(=O)Nc2ccccc2C(=O)OCC)c(O)c2ccccc21 | -8.6% (inactive) |
| COc1ccc(S(=O)(=O)C(C#N)c2nc3ccccc3nc2N2CCCCC2)cc1 (centres undefined) | 3.2% (inactive) |
| CC(NCCC(c1ccccc1)c1ccccc1)c1ccccc1 (centres undefined) | 90.2% (active) |
| CCOC(=O)c1sc2nc(NC(=O)C3CCCCC3)sc2c1C | 68.2% (active) |
| CCc1ccc(-n2c(O)cnc2Nc2nc(C)cc(C)n2)cc1 | -3% (inactive) |
| c1nc(N2CCN(Cc3ccc4c(c3)OCO4)CC2)c2[nH]cnc2n1 | -0.7% (inactive) |
| CCSC1=C(C#N)C(c2ccccc2OC)CC(=O)N1 (centres undefined) | -0.5% (inactive) |
| CCN(CC)c1ccc2cc(-c3nc4ccccc4n3C)c(=O)oc2c1 | 53.3% (active) |
| O=C(c1ccc2ccccc2c1)N1CCN(c2ccccc2)CC1 | -11.6% (inactive) |
| COc1cc(OC)cc(-c2nnc(SCC(=O)N3c4ccccc4Sc4ccccc43)o2)c1 | -24.8% (inactive) |
| O=C(O)C1CCN(c2nc(-c3ccccc3)nc3c2oc2ccccc23)CC1 | 27.2% (inactive) |
| CCOC(=O)c1ccc(-n2c(=O)[nH]c3ccccc3c2=O)cc1 | 3% (inactive) |
| CCOC(=O)c1[nH]c(C)c(C(=O)Nc2ccc(C)c(F)c2)c1C | 0.8% (inactive) |
| CCOC(=O)N1CCC(NC(=O)Cn2cccc2C(=O)c2ccccc2)CC1 | -6.2% (inactive) |
| Cc1cccc(N(CC(=O)NCc2ccccc2)C(=O)Cn2nnc(-c3ccc(C)o3)n2)c1 | -14.9% (inactive) |

| SMILES | cytotoxicity |
| --- | --- |
| Fc1ccc(C2=Nn3c(nnc3-c3n[nH]c4c3CCC4)SC2)cc1 | 1.2% (inactive) |
| COc1ccc(N(Cc2cc3ccccc3[nH]c2=O)C(=O)C2CCCO2)cc1 (centres undefined) | 14.6% (inactive) |
| COc1cc2c(C(=O)N3CCN(Cc4ccc5c(c4)OCO5)CC3)cn(C)c(=O)c2cc1OC | -9% (inactive) |
| CN(C)c1ccc(CN2CCCC(O)C2)cc1 (centres undefined) | 4.1% (inactive) |
| CC(=O)Nc1cc2c(cc1C(=O)C(C)C)OCCO2 | -0.7% (inactive) |
| CN(Cc1ccco1)C(=O)Cn1c(=O)oc2cc(S(=O)(=O)NCc3ccccc3)ccc21 | 13.3% (inactive) |
| CCOC(=O)C1CCCN(Cc2ccccc2F)C1 (centres undefined) | 4.8% (inactive) |
| CC(C)c1ccc(NC(=O)NC2CCCCC2)cc1 | 52.6% (active) |
| COC(=O)c1ccc(C(=S)N2CCOCC2)cc1 | -0.4% (inactive) |
| N#Cc1c(/N=C/c2ccco2)sc2c1CCC2 | 0.3% (inactive) |
| O=C1c2ccccc2NC(c2ccc(F)cc2)N1Cc1ccco1 (centres undefined) | 2.1% (inactive) |
| CC(=O)Nc1nc(C)c(-c2csc(Nc3ccc(O)cc3)n2)s1 | 63.2% (active) |
| COc1ccc(-c2nc(-c3cccs3)c(-c3cccs3)[nH]2)cc1O | 76.5% (active) |
| CCOC(=O)C1CCN(Cc2ccc(O)c3ncccc23)CC1 | -4.5% (inactive) |
| Oc1ccc2ccccc2c1C=NC12CN3CCN(CN(C3)C1)C2 | 0.4% (inactive) |
| CCOC(=O)C1=C(C)N=C2SC(CC)C(=O)N2C1c1cccc(F)c1 (centres undefined) | -16.9% (inactive) |
| CC1CC(C)CN(S(=O)(=O)c2ccc(C(=O)Nc3nnc(-c4cccs4)o3)cc2)C1 (centres undefined) | 56.6% (active) |
| CC1=CC(C)(C)Nc2ccc(C)cc21 | -5% (inactive) |
| Cc1cccc(N2CCN(C(=O)CCn3c(=S)[nH]c4cc5c(cc4c3=O)OCO5)CC2C)c1 (centres undefined) | 62.5% (active) |
| O=S(=O)(O)c1nc2ccccc2n1CCOc1ccccc1 | 5.6% (inactive) |
| N#CC(C#N)=c1ccc2c(c1)N1C3=C(CCCC3)CC3CCCCC31N=2 (centres undefined) | 71.7% (active) |
| CN(Cc1cc2ccccc2[nH]c1=O)S(=O)(=O)c1ccccc1 | -6.2% (inactive) |
| Cc1cccnc1Nc1nc(-c2ccc(O)cc2O)cs1 | 78% (active) |
| CC1(C)CC(=O)C2=C(C1)OC(N)=C(C#N)C2c1cccc(OC(=O)c2ccco2)c1 (centres undefined) | -2.4% (inactive) |

| SMILES | cytotoxicity |
| --- | --- |
| Cc1onc(-c2ccccc2)c1C(=O)Nc1ccccc1N1CCOCC1 | 4.2% (inactive) |
| Cc1oc(-c2cccs2)nc1CS(=O)CC(=O)NCCCOC(C)C (centres undefined) | -12.2% (inactive) |
| Cn1c(=O)c2ccccc2n(Cc2ccccc2F)c1=O | 2.5% (inactive) |
| CCOC(=O)N1CCN(Cc2nc3c(c(=O)[nH]c(=O)n3C)n2CCCc2ccccc2)CC1 | -0.5% (inactive) |
| Cn1c(SCC(=O)Nc2ccc3c(c2)OCCO3)nnc1-c1ccco1 | 10.1% (inactive) |
| COc1ccc(-c2c3c(=O)n(C)c(=O)n(C)c3cn2Cc2ccccn2)cc1 | 7% (inactive) |
| CCCn1c(NC(=O)c2ccccc2)nc2ccccc21 | -14.1% (inactive) |
| COCCn1nnnc1SCC(=O)N1CCCCC1 | -12.2% (inactive) |
| Cc1[nH]nc(-c2ccc(O)cc2O)c1Oc1ccccc1 | 63.9% (active) |
| COc1ccc(-c2[nH]ncc2-c2cnc(C)s2)c(O)c1 | 7.2% (inactive) |
| CCOC(=O)C(Cc1ccccc1)NC(=O)CCc1c(C)nc2ncnn2c1C (centres undefined) | -0.7% (inactive) |
| Cc1cccc2cc(C(c3nnnn3CC3CCCO3)N3CCCC4(CCCCC4)C3)c(=O)[nH]c12 (centres undefined) | -12.9% (inactive) |
| CCCCn1c(SCC(=O)Nc2cc(C)on2)nc2ccsc2c1=O | -1.8% (inactive) |
| Cc1cc(C)n2cc(CSc3nnnn3-c3ccccc3C)nc2n1 | -17.4% (inactive) |
| Cn1c(COc2ccccc2)nnc1SCC(=O)Nc1ccc2c(c1)OCO2 | 9.4% (inactive) |
| COc1ccc2c(c1)CC(C1(O)C(=O)Nc3ccccc31)C2=O (centres undefined) | -10.5% (inactive) |
| COc1ccccc1-c1nc(C#N)c(N2CCc3ccccc3C2)o1 | 20.5% (inactive) |
| Cn1c(NCc2ccco2)nc2c1c(=O)n(Cc1ccc(Cl)c(Cl)c1)c(=O)n2C | 8.9% (inactive) |
| Nc1c(NCCCN2CCOCC2)c2ccccc2oc1=O | 6.2% (inactive) |
| Oc1cccc(-c2nc3ccccc3s2)c1 | 0.9% (inactive) |
| COc1ccc(CN2CCN(S(=O)(=O)c3ccc(NC(C)=O)cc3)CC2)cc1OC | -2.4% (inactive) |
| CCc1nnc(NC=C2C(=O)OC(C)(C)OC2=O)s1 | -7.7% (inactive) |
